Assay results taken from PubChem BioAssay (Tox21).
Results filed as inconclusive are left out. Calls of active or inactive are those of the source. Unless noted, calls follow the shape of the dose curve; as a rule, active = well fitted curve in the direction sought with a large enough effect in the repeat runs; inconclusive = weak or mixed curves; inactive = no such curve, though single readings can be large; an effect the other way counts as inactive or inconclusive.

Tests used:
[1] = A CellTox Green Cytotoxicity Assay to monitor cytotoxicity in HEK293 cells - 32 hour (AID 1224881); also: nearly all actives have a fitted effect of over 40% in size
Procedure, shortened: (§1)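 HEK293 cells premixed with CellTox Green dye were seeded at 600 cells/well and left 5 h at 37 C/5% CO2 before pin transfer of 23 nL compound in DMSO. Fluorescence from dye bound to dead-cell DNA was read during 40 h treatment.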

[2] = A CellTox Green Cytotoxicity Assay to monitor cytotoxicity in HepG2 cells - 0 hour (AID 1224882); also: nearly all actives have a fitted effect of over 35% in size
Procedure, shortened: (§2)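 HepG2 cells were seeded together with the CellTox Green dye at 600 cells/well, left 5 h at 37 C/5% CO2, then given compounds in DMSO. Fluorescence from dye bound to dead-cell DNA was read repeatedly over 40 h of treatment at 37 C.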

[3] = A CellTox Green Cytotoxicity Assay to monitor cytotoxicity in HEK293 cells - 8 hour (AID 1224884); also: nearly all actives have a fitted effect of over 35% in size
Procedure, shortened: as §1

[4] = qHTS RealTime-Glo MT Cell Viability Assay in HepG2 cells - 16 hour (AID 1224885); also: nearly all actives have a fitted effect of over 50% in size
Procedure, shortened: (§3)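 Tox21 10K library screened in qHTS format on HepG2 cells carrying RealTime-Glo reagents. Compounds were added after a 5 h preincubation, and the luminescent signal from continuous culture was measured repeatedly during 40 h treatment.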

[5] = qHTS RealTime-Glo MT Cell Viability Assay in HEK293 cells - 24 hour (AID 1224886); also: top concentration of the series differs between compounds; nearly all actives have a fitted effect of over 50% in size
Procedure, shortened: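 Luminescence generated by NanoLuc from substrate produced by living HEK293 cells served as the viability signal. Each value reflects the reading at its stated time point during continuous 40 h compound exposure at 37 C.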

[6] = qHTS RealTime-Glo MT Cell Viability Assay in HEK293 cells - 8 hour (AID 1224887); also: top concentration of the series differs between compounds; nearly all actives have a fitted effect of over 50% in size
Procedure, shortened: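 HEK293 cells mixed with RealTime-Glo reagents (NanoLuc plus cell-permeant prosubstrate) at 600 cells/well, preincubated 5 h at 37 C/5% CO2, then given 23 nL compound in DMSO. Nonlytic luminescence from viable cells was read at 0, 8, 16, 24, 32 and 40 h.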

[7] = A CellTox Green Cytotoxicity Assay to monitor cytotoxicity in HEK293 cells - 16 hour (AID 1224888); also: nearly all actives have a fitted effect of over 35% in size
Procedure, shortened: as §1

[8] = qHTS RealTime-Glo MT Cell Viability Assay in HepG2 cells - 0 hour (AID 1224889); also: nearly all actives have a fitted effect of over 50% in size
Procedure, shortened: as §3

[9] = A CellTox Green Cytotoxicity Assay to monitor cytotoxicity in HepG2 cells - 8 hour (AID 1224890); also: nearly all actives have a fitted effect of over 45% in size
Procedure, shortened: as §2

[10] = qHTS assay to identify small molecule antagonists of the estrogen receptor alpha (ER-alpha) signaling pathway using the BG1 cell line in the presence of 0.1 nM 17-beta-estradiol - cell viability counter screen (AID 1259241); also: nearly all actives have a fitted effect of over 40% in size
Procedure, shortened: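 VM7Luc4E2 cells (endogenous full-length ER-alpha, 4xERE-luciferase), cultured 5 days in charcoal-stripped serum, exposed to compounds with 0.1 nM 17beta-estradiol (final) for 22 hr at 37C. Viability read in same wells as live-cell protease fluorescence after 30 min.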

[11] = qHTS assay to identify small molecule antagonists of the androgen receptor (AR) signaling pathway using the MDA cell line in the presence of 0.5 nM R1881 - cell viability counter screen (AID 1259242); also: nearly all actives have a fitted effect of over 45% in size
Procedure, shortened: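 MDA-kb2 cells (human breast carcinoma, stably carrying MMTV-luciferase reporter) were exposed to compounds with 0.5 nM R1881 (final) for 16 hr at 37C, 0% CO2; viability then read as live-cell protease fluorescence (CellTiter-Fluor, 30 min) in the same wells.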

[12] = target: Estrogen receptor (Homo sapiens) (UniProt P03372); test: qHTS assay to identify small molecule antagonists of the estrogen receptor alpha (ER-alpha) signaling pathway using the BG1 cell line in the presence of 0.1 nM 17-beta-estradiol (AID 1259244); also: nearly all actives have a fitted effect of over 50% in size
Estrogen receptor (Homo sapiens), sequence (P03372 whole entry, looked up): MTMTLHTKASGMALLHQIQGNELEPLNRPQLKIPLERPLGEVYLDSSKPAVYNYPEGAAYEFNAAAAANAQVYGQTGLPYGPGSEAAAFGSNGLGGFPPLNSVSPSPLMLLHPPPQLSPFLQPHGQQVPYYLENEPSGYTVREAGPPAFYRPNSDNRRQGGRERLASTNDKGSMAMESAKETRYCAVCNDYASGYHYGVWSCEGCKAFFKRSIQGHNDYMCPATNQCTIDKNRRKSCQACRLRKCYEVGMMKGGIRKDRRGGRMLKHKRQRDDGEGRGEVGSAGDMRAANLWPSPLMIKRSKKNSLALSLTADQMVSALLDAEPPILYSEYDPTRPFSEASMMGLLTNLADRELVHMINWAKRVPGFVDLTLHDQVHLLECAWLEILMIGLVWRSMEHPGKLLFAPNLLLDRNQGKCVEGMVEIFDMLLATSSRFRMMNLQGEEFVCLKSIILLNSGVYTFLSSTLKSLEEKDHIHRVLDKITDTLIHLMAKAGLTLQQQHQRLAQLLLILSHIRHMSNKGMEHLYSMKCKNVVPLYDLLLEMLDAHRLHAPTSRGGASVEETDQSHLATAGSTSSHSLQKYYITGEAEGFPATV
Procedure, shortened: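 VM7Luc4E2 cells (endogenous full-length ER-alpha, stable 4xERE-luciferase) were grown 5 days in phenol red-free medium with charcoal-stripped FBS, then exposed 22 h at 37C to compounds plus 0.1 nM (final) 17beta-estradiol; ONE-Glo luminescence read-out.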

[13] = qHTS assay to identify small molecule HDAC inhibitors (AID 1259364); also: top concentration of the series differs between compounds; nearly all actives have a fitted effect of over 45% in size
Procedure, shortened: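 Wild-type HCT-116 cells were plated overnight, exposed to compounds for 2 h at 37 °C, then given HDAC-Glo class I/II luminogenic reagent for 30 min at room temperature before luminescence was read.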

[14] = qHTS assay to identify small molecule HDAC inhibitors - cell viability counter screen (AID 1259365)
Procedure, shortened: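 Wild-type HCT-116 cells, 1,500/well, cultured overnight, then compound-treated 2 h at 37 C. Viability measured as ATP luminescence with CellTiter-Glo after 30 min at room temperature.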

[15] = qHTS assay to identify small molecule agonists of the sonic hedgehog signaling (Shh) pathway - cell viability counter screen (AID 1259366); also: nearly all actives have a fitted effect of over 50% in size
Procedure, shortened: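 NIH/3T3-derived Gli1-Luc reporter cells, 2,000 per well, received compound after 4 h and were treated about 23 h at 37C. Viability measured in the same wells by CellTiter-Fluor fluorescence after 1 h.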

[16] = qHTS assay to identify small molecule antagonists of the sonic hedgehog signaling (Shh) pathway - cell viability counter screen (AID 1259367); also: nearly all actives have a fitted effect of over 55% in size
Procedure, shortened: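 Using CellTiter-Fluor, viability of Gli1-Luc reporter 3T3 cells is read by fluorescence in the wells used for the Shh luciferase assay. Treatment lasts 23 hr with conditioned medium, then reagent 1 hr at 37C.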

[17] = A CellTox Green Cytotoxicity Assay to monitor cytotoxicity in HepG2 cells - 32 hour (AID 1224883); also: nearly all actives have a fitted effect of over 50% in size
Procedure, shortened: as §2

[18] = qHTS assay to identify small molecule phospholipidosis (PLD) inducers (AID 1259344; active = well fitted curve in the direction sought with a large enough effect; an effect the other way counts as inactive or inconclusive)
Procedure, shortened: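 Fluorescent phospholipid staining (LipidTOX Red) measured by automated microscopy in fixed HepG2 cells after 24 h treatment; nuclei counterstained with Hoechst 33342; amiodarone as reference inducer.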

[19] = qHTS assay to identify small molecule agonists of the sonic hedgehog signaling (Shh) pathway (AID 1259368; calls by dose curve; also: series mostly up to about 92 µM; nearly all actives have a fitted effect of over 15% in size)
Procedure, shortened: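 NIH/3T3-derived 3T3Gli1-Luc cells carrying a stably integrated Gli1 response element–firefly luciferase reporter were plated, left 4 hr at 37 C, then given compounds in DMSO for 24 hr. Luminescence was read 30 min after adding luciferase reagent.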

[20] = target: Androgen receptor (Homo sapiens) (UniProt P10275); test: qHTS assay to identify small molecule antagonists of the androgen receptor (AR) signaling pathway using the MDA cell line in the presence of 0.5 nM R1881 (AID 1259243); also: nearly all actives have a fitted effect of over 50% in size
Androgen receptor (Homo sapiens), sequence (P10275 whole entry, looked up): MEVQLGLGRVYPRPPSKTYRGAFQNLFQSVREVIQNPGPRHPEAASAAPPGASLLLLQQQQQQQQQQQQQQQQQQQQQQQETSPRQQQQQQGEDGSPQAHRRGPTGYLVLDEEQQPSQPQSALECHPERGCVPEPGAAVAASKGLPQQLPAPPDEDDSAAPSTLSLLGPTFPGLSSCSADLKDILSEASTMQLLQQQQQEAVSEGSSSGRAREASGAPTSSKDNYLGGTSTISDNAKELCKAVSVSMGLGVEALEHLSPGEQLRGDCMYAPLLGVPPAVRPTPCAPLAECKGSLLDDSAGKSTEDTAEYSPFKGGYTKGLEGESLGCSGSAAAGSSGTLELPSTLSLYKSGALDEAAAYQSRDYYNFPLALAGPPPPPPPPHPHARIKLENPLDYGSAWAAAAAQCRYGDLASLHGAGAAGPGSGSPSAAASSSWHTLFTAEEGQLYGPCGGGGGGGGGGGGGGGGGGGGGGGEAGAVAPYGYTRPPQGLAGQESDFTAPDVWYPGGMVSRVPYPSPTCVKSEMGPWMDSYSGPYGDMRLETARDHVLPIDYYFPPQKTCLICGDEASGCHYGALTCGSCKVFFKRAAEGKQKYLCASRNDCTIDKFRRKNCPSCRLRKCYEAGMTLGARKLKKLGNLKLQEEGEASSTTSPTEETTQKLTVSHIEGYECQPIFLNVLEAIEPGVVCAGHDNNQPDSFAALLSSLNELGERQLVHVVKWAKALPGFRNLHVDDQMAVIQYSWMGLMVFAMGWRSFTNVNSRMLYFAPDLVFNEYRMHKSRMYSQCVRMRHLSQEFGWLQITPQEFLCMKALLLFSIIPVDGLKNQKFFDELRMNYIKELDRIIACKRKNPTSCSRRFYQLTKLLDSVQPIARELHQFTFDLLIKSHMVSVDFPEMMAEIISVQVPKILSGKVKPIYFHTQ
Procedure, shortened: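 MDA-kb2 human breast carcinoma cells carrying an MMTV-luciferase reporter (AR- and GR-responsive) were plated, rested 5 hr at 37C, dosed with compounds, then stimulated with 0.5 nM R1881 (final) for 16 hr; luminescence was read after ONE-Glo.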

Measured: Potency

CC1OC1C1CCC2(C)OC2C1 (stereo not drawn)
not listed: [17] | [18] | [19] | [20]
inactive: all other assays above

Nc1ccn([C@@H]2O[C@H](CO)[C@@H](O)C2(F)F)c(=O)n1
not listed: [5] | [6] | [19] | [20]
inactive: all other assays above

Cc1cccc(C)c1NC(=O)CC12CCCN1CCC2
not listed: [2] | [17] | [18] | [20]
inactive: all other assays above

Nc1c2c(nc3c1CCC3)CCCC2
not listed: [1] | [16] | [18]
inactive: all other assays above

OCCCCCO
not listed: [5] | [16] | [17] | [18] | [20]
inactive: all other assays above

CCN[C@H]1C[C@H](C)S(=O)(=O)c2sc(S(N)(=O)=O)cc21
not listed: [1] | [16] | [20]
inactive: all other assays above

C=COCC1CCC(COC=C)CC1 (stereo not drawn)
not listed: [6] | [17] | [18] | [20]
inactive: all other assays above
